This passage reports growth inhibition results from PubChem BioAssay (NCI).

The panel holds about 79,000 compounds, 15% with a hit somewhere; the sample as a whole holds those more often. A number with no mark means an inactive call. The source made the active and inactive calls. Cut-off read from the data, not from the text of the source: active = growth inhibition above about 70%; inactive = the rest.

The nature of the first experiment: NCI Yeast Anticancer Drug Screen. Data for the cln2 rad14 strain (AID 165).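 Note: 0% = growth equal to vehicle treated cultures.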 Particulars: S. cerevisiae cln2 rad14 strain, at 5.0 µM (retest, dose inferred, filed as 0.5), active compounds read high. The procedure, abridged: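 Test compounds were added to cln2 rad14 yeast cultures; inhibition of growth was then determined by comparison with vehicle treatment.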
Consider `CCOC(=O)/C=C(\CC(=O)OCC)C(=O)OCC`, for which the growth inhibition is -3%.

Turning to `Cc1cc(Cl)cc2c1NC(=O)C2(O)C(C)C(=O)c1ccc(Cl)cc1` (stereo not given), the growth inhibition was -1%.

In the case of `C=CS(=O)(=O)c1ccc([N+](=O)[O-])cc1`, the growth inhibition was -16%.

For the compound `Oc1cc(Br)ccc1/C=N/Nc1ccccn1`, the growth inhibition was -1%.

For `CC(C)C(CC(C)(C)C)OC(=O)Nc1cccc2ccccc12` (stereo not given), the growth inhibition was -17%.

For the compound `CC(=O)[O-].O=C(N/N=C/c1ccccc1[O-])c1ccccc1.[Zn+2]`, the growth inhibition is -5%.

As to `COc1cc(C2C(C(=O)Nc3ccc(Cl)c(Cl)c3)=C(C)NC(C)=C2C(=O)Nc2ccc(Cl)c(Cl)c2)ccc1O`, the growth inhibition was 7%.

As to `[Ce+3].[Cl-].[O-]/N=C(\c1ccccc1)c1ccccn1.[O-]/N=C(\c1ccccc1)c1ccccn1.[O-]/N=C(\c1ccccc1)c1ccccn1`, the growth inhibition was 29%.

Take `CCCCCCCCN1C(=O)c2ccccc2S1(=O)=O`: the growth inhibition is -17%.

With `CC(=O)N(C1=C(Cl)C(=O)c2ccccc2C1=O)c1ccc(C)cc1`, the growth inhibition is 100% (active).

On to `COc1ccc(Cl)c(-c2cc(OC)c(N=N/C(=N/Nc3ccc([N+](=O)[O-])cc3)c3ccc([N+](=O)[O-])cc3)cc2Cl)c1`, for which the growth inhibition is 74% (active).

With `CCOC(=O)CSC(=S)N1CCOCC1`, the growth inhibition is -5%.

Consider `CC1(C)COC(c2cccc(C(O)c3ccc(Cl)cc3)c2)=N1` (stereo not given), for which the growth inhibition is -2%.

Consider `COc1ccc(/C=C/C(C(=O)O)C(=O)O)cc1`, for which the growth inhibition is 37%.

Regarding `COc1ccc2c(Cc3ccc(O)cc3)cncc2c1O`, the growth inhibition was 5%.

Consider `COC1=CC23C=CC1[C@@H](c1ccccc1)C2=C(C)C(=O)N3C(=O)NC1CCCCC1` (stereo not given in full), for which the growth inhibition was 5%.

As to `O=c1c2c3c(sc2nc2n1N=C(c1ccc(Br)cc1)CS2)CCCC3`, the growth inhibition is 17%.

With `Cc1noc(NS(=O)(=O)c2ccc(N=Nc3cc(N=Nc4ccc(S(=O)(=O)Nc5onc(C)c5C)cc4)c4c(NC(=O)C(Cl)Cl)cccc4c3O)cc2)c1C` (tested in a mixture with another compound), the growth inhibition was 96% (active).

`CC(=O)OC1=CC2(OC(C)=O)CC(C)(C)C1C1C(=O)C=CC(=O)C12` (stereo not given): the growth inhibition is 3%.

As for `COC1CCC(/C(C#N)=C/c2ccco2)CC1` (stereo not given), the growth inhibition is 22%.

For `CCN(CC)CCNc1cc(C)nc2c1ccc1c2ccc2c(NCCN(CC)CC)cc(C)nc21`, the growth inhibition is -16%.

In the case of `O=c1sc(=S)[nH]c2ccccc12`, the growth inhibition was -4%.

For the compound `Oc1c(Br)ccc2c(O)c(Br)ccc12`, the growth inhibition is 57%.

For the compound `Nc1ccccc1CCc1ccccc1`, the growth inhibition was -1%.

As to `Cc1cc2c(cc1O)CC[C@@H]1[C@@H]2CC[C@]2(C)[C@@H](O)CC[C@@H]12`, the growth inhibition was -9%.

On to `O=c1c2ccccc2sc2c([N+](=O)[O-])ccc(NCCNCCO)c12`, for which the growth inhibition is 25%.

Consider `NC(=S)NNc1c([N+](=O)[O-])cnn(-c2ccccc2)c1=O`, for which the growth inhibition is -9%.

For the compound `COc1ccccc1NC(=O)c1ccccc1F`, the growth inhibition is -60%.

For the compound `COc1ccc(/C=C2\SC(=S)N(/C=C(/C#N)C(=O)c3ccc4ccccc4c3)C2=O)cc1OC`, the growth inhibition was -13%.

Consider `COC(=O)C1(OC(=O)CCC(=O)O)C(=O)NC2=C1C(=O)c1ccccc1C2=O` (stereo not given), for which the growth inhibition was 2%.

As for `Cc1cc(=O)c2c(ccc3cc4ccccc4cc32)[nH]1`, the growth inhibition is -5%.

With `CCc1nc(N)nc(N)c1-c1ccc(N(C)Cc2ccccc2)c([N+](=O)[O-])c1`, the growth inhibition is 31%.

As for `O=C1CSC(c2ccccc2O)N1c1ccc(-n2c(-c3ccccc3)nc3ccccc3c2=O)cc1` (stereo not given), the growth inhibition was 29%.

As for `O=C(C[P+](c1ccccc1)(c1ccccc1)c1ccccc1)c1ccc(Br)cc1`, the growth inhibition is 22%.

`O=NN(CCCl)C(=O)Oc1ccc(OC(=O)N(CCCl)N=O)cc1`: the growth inhibition was 53%.

For `Cc1cccc(C[N+](C)(C)CCCO)c1C`, the growth inhibition was 2%.

Take `CC(C)NC(=O)OCCS(=O)c1c(Cl)c(Cl)nn1C` (stereo not given): the growth inhibition was 1%.

For the compound `COC1=CC(=O)[C@H]2CC(C)=CC[C@]2(C)C1=O`, the growth inhibition is 1%.

As to `Oc1ccc(O)c2c(O)c3ccccc3c(O)c12`, the growth inhibition is 15%.

In the case of `O=[N+]([O-])c1cc(Br)cc(Br)c1O`, the growth inhibition was 20%.

Staying with this experiment, now noted: S. cerevisiae cln2 rad14 strain, at 50.0 µM (retest, dose inferred, filed as 5.0), active compounds read high.
`CCOC(=O)/C=C(\CC(=O)OCC)C(=O)OCC`: the growth inhibition is -6%.

In the case of `Cc1cc(Cl)cc2c1NC(=O)C2(O)C(C)C(=O)c1ccc(Cl)cc1` (stereo not given), the growth inhibition is 99% (active).

Take `C=CS(=O)(=O)c1ccc([N+](=O)[O-])cc1`: the growth inhibition was 98% (active).

Turning to `Oc1cc(Br)ccc1/C=N/Nc1ccccn1`, the growth inhibition was 53%.

As to `CC(C)C(CC(C)(C)C)OC(=O)Nc1cccc2ccccc12` (stereo not given), the growth inhibition was 95% (active).

Regarding `CC(=O)[O-].O=C(N/N=C/c1ccccc1[O-])c1ccccc1.[Zn+2]`, the growth inhibition is 32%.

As for `COc1cc(C2C(C(=O)Nc3ccc(Cl)c(Cl)c3)=C(C)NC(C)=C2C(=O)Nc2ccc(Cl)c(Cl)c2)ccc1O`, the growth inhibition is 7%.

With `[Ce+3].[Cl-].[O-]/N=C(\c1ccccc1)c1ccccn1.[O-]/N=C(\c1ccccc1)c1ccccn1.[O-]/N=C(\c1ccccc1)c1ccccn1`, the growth inhibition is 32%.

Regarding `CCCCCCCCN1C(=O)c2ccccc2S1(=O)=O`, the growth inhibition is 95% (active).

As to `CC(=O)N(C1=C(Cl)C(=O)c2ccccc2C1=O)c1ccc(C)cc1`, the growth inhibition was 98% (active).

Turning to `COc1ccc(Cl)c(-c2cc(OC)c(N=N/C(=N/Nc3ccc([N+](=O)[O-])cc3)c3ccc([N+](=O)[O-])cc3)cc2Cl)c1`, the growth inhibition is 0%.

With `CCOC(=O)CSC(=S)N1CCOCC1`, the growth inhibition was -9%.

With `CC1(C)COC(c2cccc(C(O)c3ccc(Cl)cc3)c2)=N1` (stereo not given), the growth inhibition was 99% (active).

As for `COc1ccc(/C=C/C(C(=O)O)C(=O)O)cc1`, the growth inhibition is 47%.

For `COc1ccc2c(Cc3ccc(O)cc3)cncc2c1O`, the growth inhibition was 4%.

Consider `COC1=CC23C=CC1[C@@H](c1ccccc1)C2=C(C)C(=O)N3C(=O)NC1CCCCC1` (stereo not given in full), for which the growth inhibition was 5%.

On to `O=c1c2c3c(sc2nc2n1N=C(c1ccc(Br)cc1)CS2)CCCC3`, for which the growth inhibition was 10%.

As to `Cc1noc(NS(=O)(=O)c2ccc(N=Nc3cc(N=Nc4ccc(S(=O)(=O)Nc5onc(C)c5C)cc4)c4c(NC(=O)C(Cl)Cl)cccc4c3O)cc2)c1C` (tested in a mixture with another compound), the growth inhibition was 65%.

`CC(=O)OC1=CC2(OC(C)=O)CC(C)(C)C1C1C(=O)C=CC(=O)C12` (stereo not given): the growth inhibition is -10%.

`COC1CCC(/C(C#N)=C/c2ccco2)CC1` (stereo not given): the growth inhibition is 29%.

On to `CCN(CC)CCNc1cc(C)nc2c1ccc1c2ccc2c(NCCN(CC)CC)cc(C)nc21`, for which the growth inhibition was 95% (active).

Consider `O=c1sc(=S)[nH]c2ccccc12`, for which the growth inhibition was 3%.

Regarding `Oc1c(Br)ccc2c(O)c(Br)ccc12`, the growth inhibition was 98% (active).

`Nc1ccccc1CCc1ccccc1`: the growth inhibition was 78% (active).

As for `Cc1cc2c(cc1O)CC[C@@H]1[C@@H]2CC[C@]2(C)[C@@H](O)CC[C@@H]12`, the growth inhibition is -17%.

As for `O=c1c2ccccc2sc2c([N+](=O)[O-])ccc(NCCNCCO)c12`, the growth inhibition was 98% (active).

`NC(=S)NNc1c([N+](=O)[O-])cnn(-c2ccccc2)c1=O`: the growth inhibition is 16%.

Take `COc1ccccc1NC(=O)c1ccccc1F`: the growth inhibition was -72%.

Consider `COc1ccc(/C=C2\SC(=S)N(/C=C(/C#N)C(=O)c3ccc4ccccc4c3)C2=O)cc1OC`, for which the growth inhibition was 97% (active).

Turning to `COC(=O)C1(OC(=O)CCC(=O)O)C(=O)NC2=C1C(=O)c1ccccc1C2=O` (stereo not given), the growth inhibition is 6%.

`Cc1cc(=O)c2c(ccc3cc4ccccc4cc32)[nH]1`: the growth inhibition is 17%.

On to `CCc1nc(N)nc(N)c1-c1ccc(N(C)Cc2ccccc2)c([N+](=O)[O-])c1`, for which the growth inhibition is 40%.

For the compound `O=C1CSC(c2ccccc2O)N1c1ccc(-n2c(-c3ccccc3)nc3ccccc3c2=O)cc1` (stereo not given), the growth inhibition was 79% (active).

As to `O=C(C[P+](c1ccccc1)(c1ccccc1)c1ccccc1)c1ccc(Br)cc1`, the growth inhibition is 96% (active).

Regarding `O=NN(CCCl)C(=O)Oc1ccc(OC(=O)N(CCCl)N=O)cc1`, the growth inhibition was 90% (active).

`Cc1cccc(C[N+](C)(C)CCCO)c1C`: the growth inhibition was 1%.

`CC(C)NC(=O)OCCS(=O)c1c(Cl)c(Cl)nn1C` (stereo not given): the growth inhibition is 20%.

For `COC1=CC(=O)[C@H]2CC(C)=CC[C@]2(C)C1=O`, the growth inhibition is -2%.

In the case of `Oc1ccc(O)c2c(O)c3ccccc3c(O)c12`, the growth inhibition was 58%.

Consider `O=[N+]([O-])c1cc(Br)cc(Br)c1O`, for which the growth inhibition was 41%.
